“And” between values parts separate entries of the source, which are not always exact repeats. Equal entries are not always repeated. Inconclusive results are not listed. The source made the active and inactive calls. The call rests on the fitted dose curve; in most records, active means well fitted cell-killing curve with a large enough effect in the repeat runs; inconclusive means weak or mixed curves, or effect the other way; inactive means flat fitted curve, though single readings scatter.
Assay: cAMP Responsive Elements (CRE) small molecule agonists, cell-based qHTS assay: qHTS cell viability counter screen (AID 2060914);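 further: viability read after 3 h of compound exposure; nearly all actives have a fitted effect of over 50% in size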
Conditions: CRE-bla HEK293T viability, CellTiter-Glo luminescence, 5 h; series mostly up to 92.4 µM; activity change, negative = cytotoxicity: at the top concentration
From the text: National Center for Advancing Translational Sciences [NCATS]
Division of Preclinical Innovation [DPI]
U.S. Environmental Protection Agency [EPA]
National Institutes of Environmental Health Sciences [NIEHS]
National Toxicology Program [NTP]
U.S. Food and Drug Administration [FDA]
CREB (cyclic-AMP Responsive Element Binding Protein) is a cellular transcription factor. It binds to certain DNA sequences called cAMP Responsive Elements (CRE) and regulates the transcription of the genes. […] This cell line can be used to find agonists/antagonists of the cyclic AMP signaling pathway. The activation of the report gene under culture conditions can be detected by fluorescence intensity. This cell line has been used to screen the Tox21 10K compound library to identify agonists that induce oxidative stress. The cytotoxicity of the Tox21 compound library against the CRE-bla cell line was tested in parallel by measuring the cell viability using CellTiter-Glo assay (Promega, Madison, WI) in the same wells.
Tox21 Assay Protocol Summary:
CRE-bla Hek 293T cells were suspended in assay medium (DMEM containing 10% dialyzed FBS, 0.1 mM NEAA, 1 mM sodium pyruvate and 25 mM HEPES) and dispensed at 2,000 cells/5 uL /well into 1536-well black wall/clear bottom plates using a Multidrop Combi (ThermoFisher Scientific, Waltham, MA) dispenser. After the assay plates were incubated at 37 C/5% CO2 for 18 hrs, 23 nL of compounds dissolved in DMSO, positive controls or DMSO only was transferred to the assay plate by a pintool workstation (Kalypsys, San Diego, CA). After the plates were incubated at 37 C/5% CO2 for 3 hrs, 1 uL of LiveBLAzer B/G FRET substrate (Invitrogen, Carlsbad, CA) was added to each well using Bioraptr Flying Reagent Dispenser (FRD, Aurora Discovery, San Diego, CA). The plates were incubated at room temperature for 2 h, then fluorescence intensities were measured using an Envision plate reader (PerkinElmer, Shelton, CT) at Excitation 405nm, Emission 460nm and 530nm. The % activity was determined from the ratio of 460nm/530nm. For cell viability readout that measures cytotoxicity, 4 uL /well of CellTiter-Glo reagent was added into the assay plates using Bioraptr FRD. After 30 min incubation at room temperature, the luminescence intensity in the assay plates was measured using a ViewLux (PerkinElmer, Shelton, CT) plate reader.
In the case of `CC(C)Oc1ccccc1O`, the “activity change, negative = cytotoxicity” value is reported as 0.121% (inactive). In the case of `COc1ccc(-c2cc(=S)ss2)cc1`, the “activity change, negative = cytotoxicity” value is reported as -1.94% [at 42.5 µM] (inactive). For `COC(=O)/C=C(\C)CCC=C(C)C`, the “activity change, negative = cytotoxicity” value was -0.0954% (inactive). With `CCCCCCCCCCCCCC[P+](CCCC)(CCCC)CCCC` the Potency was 60.8 µM (active) and 61.1 µM (active). For `O=C(O)CCC(=O)O`, the Potency was “inactive”. In the case of `CCC(C)O` (stereo not given), the “activity change, negative = cytotoxicity” value is reported as 12.5% (inactive). For `CCCCCCCCCCCCCCCCCCO`, the “activity change, negative = cytotoxicity” value was 7.81% [at 42.5 µM] (inactive). For `CCO`, the “activity change, negative = cytotoxicity” value was 0.12% (inactive). For `O=C(NCc1ncc(C(F)(F)F)cc1Cl)c1c(Cl)cccc1Cl`, the “activity change, negative = cytotoxicity” value was -6.44% (inactive). In the case of `CCCCCCCCCCCCCC[n+]1ccccc1`, the Potency is reported as 61.1 µM (active). For `CCN(CCCc1ccccc1)CCCc1ccccc1`, the “activity change, negative = cytotoxicity” value was 5.86% [at 42.5 µM] (inactive). For `CC(C)(c1ccccc1)c1ccccc1`, the “activity change, negative = cytotoxicity” value was 0.525% (inactive). For `CCc1nn(CCCN2CCN(c3cccc(Cl)c3)CC2)c(=O)n1CCOc1ccccc1`, the “activity change, negative = cytotoxicity” value was -17.6% [at 42.5 µM] (inactive). For `CC1CCCNC1` (stereo not given), the “activity change, negative = cytotoxicity” value was -14% (inactive). For `O=C(O)C(=O)O`, the Potency was “inactive”. In the case of `Cc1c(-c2cccnc2)c2ccccc2n1CCCCC(=O)O`, the “activity change, negative = cytotoxicity” value is reported as 12% (inactive). In the case of `CN(C)CCOC(C)(c1ccccc1)c1ccccn1` (stereo not given), the Potency is reported as “inactive”. For `CC(C)C[C@H](NC(=O)CNC(=O)[C@H](Cc1ccc(O)cc1)NC(=O)[C@H](CO)NC(=O)[C@H](Cc1c[nH]c2ccccc12)NC(=O)[C@H](Cc1cnc[nH]1)NC(=O)[C@@H]1CCC(=O)N1)C(=O)N[C@@H](CCCN=C(N)N)C(=O)N1CCC[C@H]1C(=O)NCC(N)=O` (stereo in doubt), the “activity change, negative = cytotoxicity” value was -0.725% [at 42.5 µM] (inactive). In the case of `Cc1ccc(C)c([N+](=O)[O-])c1`, the “activity change, negative = cytotoxicity” value is reported as -0.455% (inactive). With `c1ccc2sc(SN(C3CCCCC3)C3CCCCC3)nc2c1` the “activity change, negative = cytotoxicity” value was 5.45% (inactive). In the case of `O=C(O)Cc1ccccc1Nc1c(Cl)cccc1Cl`, the Potency is reported as “inactive”. In the case of `CCOC(=O)[C@H](CCc1ccccc1)N[C@H]1CS[C@H](c2cccs2)CN(CC(=O)O)C1=O`, the “activity change, negative = cytotoxicity” value is reported as 5.08% [at 42.5 µM] (inactive). For `CCCCNCCCC`, the “activity change, negative = cytotoxicity” value was 5.51% (inactive). With `O=C(c1ccccc1)c1ccc(O)cc1O` the Potency was “inactive”. With `C[C@@H](Oc1ccc(CNC(=O)c2cccnc2Oc2ccc3c(c2)OCO3)c(F)c1)C(=O)O` the “activity change, negative = cytotoxicity” value was 1.19% (inactive). In the case of `C=CCOCC(CO)(COCC=C)COCC=C`, the “activity change, negative = cytotoxicity” value is reported as 2.85% [at 42.5 µM] (inactive). In the case of `Cc1ccc(C(=O)c2ccc(CC(=O)O)n2C)cc1`, the “activity change, negative = cytotoxicity” value is reported as 0.11% [at 42.5 µM] (inactive). With `O=c1cc(-c2ccc(O)cc2)oc2cc(O)cc(O)c12` the Potency was “inactive”. In the case of `NC(=O)Cn1c(=O)cc(CCN2CCN(c3nccc4sccc34)CC2)c2ccc(F)cc21`, the “activity change, negative = cytotoxicity” value is reported as 6.59% (inactive). In the case of `CCOC(=O)C1CC(=O)C(=C(O)C2CC2)C(=O)C1` (stereo not given), the “activity change, negative = cytotoxicity” value is reported as 13.3% (inactive). For `CCN(CC)C(=O)c1cccc(C)c1`, the Potency was “inactive”. For `C=C(C)C(=O)OCCCCCCCC(C)C`, the “activity change, negative = cytotoxicity” value was -6.51% (inactive). With `Cc1ccc(N=Nc2c(O)ccc3ccccc23)c(C)c1` the “activity change, negative = cytotoxicity” value was 0.205% [at 42.5 µM] (inactive). For `O=S(=O)(O)c1cc(O)c2ccc(Nc3ccccc3)cc2c1`, the “activity change, negative = cytotoxicity” value was -0.323% (inactive). With `CC(C)(N)C#N` the “activity change, negative = cytotoxicity” value was 4.46% (inactive). With `CC(C)CC(=O)O` the “activity change, negative = cytotoxicity” value was -2.12% (inactive). With `NC(N)=O` the Potency was “inactive”. With `CCCCCCCCCCCCCCCCCCN(C)C` the “activity change, negative = cytotoxicity” value was -10.3% [at 42.5 µM] (inactive). In the case of `CCCCCCOC(=O)C(C)CC` (stereo not given), the “activity change, negative = cytotoxicity” value is reported as -1.48% (inactive). With `O=C(c1ccccc1)C1CCC1` the “activity change, negative = cytotoxicity” value was 0.0249% (inactive).
On the % scale 0 is the no-effect control and ±100 the full control effect; potency means the concentration at half of the fitted maximal effect.
